Structures are written as SMILES.

The values that follow come from ChEMBL document CHEMBL3433997, “St. Jude Leishmania screening dataset” (2016).

Format in all cases: functional
Experiment [1] concerns the target Solute carrier family 2, facilitated glucose transporter member 1 (Homo sapiens) (UniProt P11166). In words: ST_JUDE_LEISH: Cytotoxicity at 2uM final concentration against transgenic Leishmania Mexicana promastigotes LmGLUT1 that are glucose transport deficient and complemented with the human glucose transporter GLUT1. Activity is measured by DNA content using SYBR green in vitro.

Experiment [2] concerns the target Hexose transporter 1 (Plasmodium falciparum) (UniProt O97467). Description: ST_JUDE_LEISH: Cytotoxicity at 2uM final concentration against transgenic Leishmania Mexicana promastigotes LmPfHT that are glucose transport deficient and complemented with the Plasmodium falciparum hexose transporter. Activity is measured by DNA content using SYBR green in vitro.
Experiment [3] concerns the target Glucose transporter (Leishmania mexicana) (UniProt O61059). In words: ST_JUDE_LEISH: Cytotoxicity at 2uM final concentration against transgenic Leishmania Mexicana promastigotes LmGT2 that are glucose transport deficient and complemented with the L. Mexicana glucose transporter 2. Activity is measured by DNA content using SYBR green in vitro.

Chain of Solute carrier family 2, facilitated glucose transporter member 1 (Homo sapiens) (P11166 whole entry): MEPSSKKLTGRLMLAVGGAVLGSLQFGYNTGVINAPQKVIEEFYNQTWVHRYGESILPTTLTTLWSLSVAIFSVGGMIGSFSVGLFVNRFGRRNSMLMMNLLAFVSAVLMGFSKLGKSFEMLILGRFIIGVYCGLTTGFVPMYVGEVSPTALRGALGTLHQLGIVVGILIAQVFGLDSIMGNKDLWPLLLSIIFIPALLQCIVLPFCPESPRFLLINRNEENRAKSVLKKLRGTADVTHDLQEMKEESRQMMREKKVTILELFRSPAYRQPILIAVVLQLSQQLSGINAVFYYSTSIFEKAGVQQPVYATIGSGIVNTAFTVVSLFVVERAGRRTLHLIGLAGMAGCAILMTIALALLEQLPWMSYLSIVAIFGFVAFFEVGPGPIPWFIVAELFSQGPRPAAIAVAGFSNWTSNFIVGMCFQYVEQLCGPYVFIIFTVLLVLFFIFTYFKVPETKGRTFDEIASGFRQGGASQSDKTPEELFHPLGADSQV

Consider `NC(=O)c1ccc(NC(=O)CN(Cc2ccc(Cl)cc2)S(=O)(=O)c2ccccc2)cc1`, for which the inhibition was found to be 7.52% in experiment [1], 5.01% in experiment [2] and 7.46% in experiment [3].

`Cc1ccc(NC(=O)c2ccc(N3CCC(c4ccccc4C)CC3)nc2)cc1`: the inhibition in experiment [1] came to 11.9%; in experiment [2] it was 9.58%; in experiment [3] it was 8.1%.

In the case of `CCc1cc(COc2ccc(CNCCC(C)C)cc2I)c(OCc2ccccc2)c(COc2ccc(CNCCC(C)C)cc2I)c1`, the values for the inhibition in experiment [1], in experiment [2] and in experiment [3] were -0.25%, -3.29% and 3.76%, respectively.

`COCCNC(=O)c1ccc(OC2CCN(CC(C)=Cc3ccccc3)CC2)c(Cl)c1`: the inhibition in experiment [1] is 2.65%; in experiment [2], 3.32%; in experiment [3], 1.03%.

For `CCN1CCC(N(CCCCCCCCc2ccc(C(F)(F)F)cc2)C(=O)Cn2c(CCc3cccc(F)c3F)cc(=O)c3ccccc32)CC1`, the inhibition in experiment [1] is 8.91%; in experiment [2], 9.52%; in experiment [3], 4.76%.

Consider `Oc1ccc2c(c1NCC1CCCCC1)CCCC2`, for which the inhibition in experiment [1] came to 2.5%; in experiment [2], 2.89%; in experiment [3], 1.57%.

`COc1cc(SC)c(Br)cc1-c1nc2ccncc2[nH]1`: the inhibition in experiment [1] is 3.09%; in experiment [2], 2.12%; in experiment [3] it was 4.52%.

On to `COC(=O)c1cccc(CNCc2cccc(-c3csc(-c4nc5ccccc5[nH]4)c3)c2)c1`, for which the inhibition in experiment [1] was 9.3%; in experiment [2] it was 8.51%; in experiment [3], 6.38%.

Turning to `CN1CCN(c2ccnc3ccc(NC(=O)Nc4ccc(Cl)cc4)cc23)CC1`, the inhibition is -1.11% in experiment [1], -0.83% in experiment [2] and -1.7% in experiment [3].

For `COc1ccc(-c2ccc(NC(=O)c3ccc(Cl)cc3)cc2)cc1CN(C)CCO`, the results for the inhibition in experiment [1], in experiment [2] and in experiment [3] were 4.1%, 3.45% and -0.68%, respectively.

Turning to `CCC[C@@H]([C@@H](CC(C)C)C(=O)N[C@@H](CCCCNC(=O)OCc1ccccc1)C(=O)Nc1ncccn1)N(O)C=O`, the inhibition in experiment [1] was found to be 19.1%; in experiment [2] it was 21.5%; in experiment [3], 17.1%.

Consider `NCCCNc1nccc(N2CCc3ncnc(Nc4ccc(OCc5cccc(F)c5)c(Cl)c4)c3C2)n1`, for which the inhibition in experiment [1] was 2.13%; in experiment [2], 4.48%; in experiment [3], 4.02%.

Consider `COc1ccc(NC(=O)Nc2cccc(-c3ccc(-c4nc5cccc(C)c5[nH]4)s3)c2)cc1`, for which the inhibition in experiment [1] stood at 6.52%; in experiment [2] it was 5.29%; in experiment [3], 3.22%.

`OCC(c1ccccc1)n1c(COc2ccc(Cl)cc2)nc2c(OCCCN3CCCCC3)cccc21` (configuration not stated): the results for the inhibition in experiment [1], in experiment [2] and in experiment [3] were 12.9%, 9.11% and 6.47%, respectively.

For the molecule `COc1cccc(NC(=O)Nc2ccc(-c3oc(C(=O)NCC(c4ccccc4)N(C)C)cc3-c3ccncc3)cc2)c1` (configuration not stated), the inhibition in experiment [1] was 5.08%; in experiment [2], 3.73%; in experiment [3], 3.18%.

Consider `Cc1cc(N(C)C)nc(Nc2ccc(NC(=O)c3ccccc3C)cc2)n1`, for which the inhibition in experiment [1] turned out to be 11.4%; in experiment [2], 17.1%; in experiment [3], 5.05%.

Take `NC(=O)C1CCN(Cc2cccc(-c3cccc(-c4nc5cc(F)ccc5[nH]4)c3)c2)CC1`: the results for the inhibition in experiment [1], in experiment [2] and in experiment [3] were -0.94%, 1.68% and 1.45%, respectively.

For the molecule `Cc1cc(C2NC(=O)c3ccccc3N2)c(C)n1-c1ccc2c(c1)OCO2` (configuration not stated), the inhibition in experiment [1] is 4.98%; in experiment [2], 3.59%; in experiment [3], 4.51%.

On to `CC(CCCCC(=O)Nc1ccc(C(F)(F)F)cc1)NCC(O)c1cccc(Cl)c1` (configuration not stated), for which the figures for the inhibition in experiment [1], in experiment [2] and in experiment [3] were 1.04%, -0.95% and 1.56%, respectively.

Regarding `CNc1nc(N/N=C/c2cc([N+](=O)[O-])c(Cl)cc2Cl)nc(Nc2cccc(C(F)(F)F)c2)n1`, the inhibition in experiment [1] was 4.8%; in experiment [2], 2.41%; in experiment [3] it was 0.84%.

Consider `CC(C)(C)c1ccc(CNC(=O)c2ccc(-c3nc4cc(C(C)(C)C)ccc4[nH]3)cc2)cc1`, for which the inhibition in experiment [1] came to 4.41%; in experiment [2], 4.23%; in experiment [3], 1.77%.

On to `CN1CCC(N2CCN(Cc3ccc(-c4ccc(-c5nc6cc(F)ccc6[nH]5)s4)cc3)CC2)CC1`, for which the inhibition in experiment [1] is 2.75%; in experiment [2] it was 2.55%; in experiment [3] it was -0.25%.

On to `C[C@H](Cc1ccc(OCCCCCCOc2ccc(C[C@@H](C)N[C@H](C)c3ccccc3)cc2)cc1)NC[C@H](O)c1cccc(Cl)c1`, for which the inhibition was 106% in experiment [1], 94% in experiment [2] and 82.4% in experiment [3].

Regarding `CN(C)S(=O)(=O)c1ccc(N2CCN(CCC3(c4cccc(F)c4)CCN(C(=O)C(C)(C)C)CC3)CC2)c2nonc12`, the figures for the inhibition in experiment [1], in experiment [2] and in experiment [3] were 9.09%, 8.17% and 2.89%, respectively.

As for `Cc1[nH]c(C)c(-c2cc3ccccc3o2)c(=O)c1Cl`, the inhibition in experiment [1] came out at 0.9%; in experiment [2], 1.79%; in experiment [3], 0.5%.

As for `N=c1c2nc(-c3c(F)cccc3Cl)[nH]c(=O)c2[nH]c(=O)n1-c1ccccc1`, the inhibition in experiment [1] came to 2.91%; in experiment [2] it was 11.5%; in experiment [3], 3.34%.

For `COc1ccc2nccc([C@@H](O)CN3CCC(NCCOc4cccc(C(F)(F)F)c4)CC3)c2c1`, the inhibition was determined as 9.63% in experiment [1], 12.5% in experiment [2] and 0.73% in experiment [3].

For the molecule `COc1ccc(-c2nc(NC(=O)CS(=O)(=O)c3ccc(OC)cc3)sc2C)cc1`, the inhibition is 2.15% in experiment [1], 2.85% in experiment [2] and 3.47% in experiment [3].

For `N#Cc1ccc(N[C@@H](CC2CCCCC2)C(=O)N[C@@H]2CCCc3ccccc32)c2ccccc12`, the inhibition in experiment [1] worked out at 0.46%; in experiment [2] it was 1.88%; in experiment [3], 0.82%.

In the case of `COc1ccc(Nc2nccc(N3CCC(NC(=O)C(C)c4ccc(Cl)cc4)C3)n2)cc1` (configuration not stated), the inhibition was -0.18% in experiment [1], 0.96% in experiment [2] and 1.34% in experiment [3].

With `CCn1cnc2c(N3CCCS3(=O)=O)cc(C(=O)N[C@@H](Cc3ccccc3)[C@H](O)CNC(C)(C)c3cccc(C(F)(F)F)c3)cc21`, the inhibition was found to be 3.01% in experiment [1], 2.45% in experiment [2] and 2.04% in experiment [3].

`COc1cc(NCCCNC(=O)c2cc3c(Cl)cc(Cl)cc3[nH]2)nc2ccccc12`: the values for the inhibition in experiment [1], in experiment [2] and in experiment [3] were 2.04%, 6.51% and 0.77%, respectively.

In the case of `O=C(O[C@H]1CN[C@H](C#Cc2cc3c(Nc4ccc(OCc5cccc(F)c5)c(Cl)c4)ncnc3s2)C1)N1CCCC1`, the inhibition in experiment [1] was found to be 3.78%; in experiment [2], 6.01%; in experiment [3], 4.65%.

Consider `O=C(COc1cccc([N+](=O)[O-])c1)Nc1ccc(-c2nc3ccccc3[nH]2)cc1`, for which the inhibition in experiment [1] is 1.62%; in experiment [2] it was 2.12%; in experiment [3], -1.82%.

As a reminder, the inhibition is the relative decrease from the control value, in per cent.
